In PubChem BioAssay (EPA / NIEHS):
Active and inactive are the calls of the source. The calls were made as follows: active = hit-call score of the fitted dose curve at least 0.9, where 1 is the maximum; inactive = score below 0.9.

Legend:
Settings in all cases: mRNA level, 48 h; actives raise or lower the signal
CYP2C8 (gene 1558) = assay: LTEA_HepaRG_CYP2C8: Life Technologies and Expression Analysis (LTEA) Assay for CYP2C8 using HepaRG (AID 2283483)
Summary of the method: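 HepaRG (human liver line), 48 h chemical exposure, 8-pt half-log series from 100 uM, 0.5% DMSO vehicle. Readout: CYP2C8 transcript by qRT-PCR, housekeeping-normalized. Bidirectional fit vs DMSO baseline.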

CYP2C9 (gene 1559) = assay: LTEA_HepaRG_CYP2C9: Life Technologies and Expression Analysis (LTEA) Assay for CYP2C9 using HepaRG (AID 2283484)
Summary of the method: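 HepaRG, 48 h dosing, 8-pt half-log series, top 100 uM, 0.5% DMSO vehicle. Read-out: CYP2C9 transcript by TaqMan qRT-PCR, housekeeping-normalized (ACTB/GAPDH/POLR2A). Gain or loss fitted vs DMSO baseline.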

CYP2E1 (gene 1571) = assay: LTEA_HepaRG_CYP2E1: Life Technologies and Expression Analysis (LTEA) Assay for CYP2E1 using HepaRG (AID 2283485)
Summary of the method: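 CYP2E1 transcript was measured by TaqMan qRT-PCR in human HepaRG cultures after 48 h chemical exposure (top 100 uM, half-log steps, 0.5% DMSO vehicle). Housekeeping-gene normalization; gain or loss fitted relative to DMSO baseline.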

CYP4A11 (gene 1579) = assay: LTEA_HepaRG_CYP4A11: Life Technologies and Expression Analysis (LTEA) Assay for CYP4A11 using HepaRG (AID 2283486)
Summary of the method: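 Readout is CYP4A11 mRNA induction or suppression (qRT-PCR, ACTB/GAPDH/POLR2A normalization) in human HepaRG cells after 48 h chemical treatment, concentrations to 100 uM in 0.5% DMSO, fitted bidirectionally against vehicle.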

[1] = read-out: DNA damage-inducible transcript 3 (DDIT3), DDIT3 (gene 1649); assay: LTEA_HepaRG_DDIT3: Life Technologies and Expression Analysis (LTEA) Assay for DNA damage-inducible transcript 3 (DDIT3) using HepaRG (AID 2283488)
Summary of the method: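 qRT-PCR readout (Fluidigm TaqMan), housekeeping-normalized to ACTB, GAPDH, POLR2A. HepaRG cells, 48 h exposure, 8-point half-log series from 100 uM in 0.5% DMSO, duplicates. Gain or loss of signal fitted against DMSO baseline.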

[2] = read-out: Pro-epidermal growth factor (Homo sapiens) (UniProt P01133); assay: LTEA_HepaRG_EGF: Life Technologies and Expression Analysis (LTEA) Assay for Epidermal growth factor (EGF) using HepaRG (AID 2283489)
Summary of the method: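 EGF expression changes in human HepaRG cells are scored by bidirectional fitting relative to 0.5% DMSO controls. Chemicals are tested at eight half-log concentrations up to 100 uM for 48 h in serum-free induction medium.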

[3] = read-out: Early growth response protein 1 (EGR1) transcription factor, EGR1 (gene 1958); assay: LTEA_HepaRG_EGR1: Life Technologies and Expression Analysis (LTEA) Assay for Early growth response protein 1 (EGR1) transcription factor using HepaRG (AID 2283490)
Summary of the method: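 HepaRG, 48 h exposure, 8-pt half-log series from 100 uM, 0.5% DMSO vehicle; EGR1 transcript by TaqMan qRT-PCR (Fluidigm array), housekeeping-normalized; bidirectional fit relative to DMSO baseline.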

[4] = read-out: Ezrin (EZR), EZR (gene 7430); assay: LTEA_HepaRG_EZR: Life Technologies and Expression Analysis (LTEA) Assay for Ezrin (EZR) using HepaRG (AID 2283491)
Summary of the method: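 Read-out is EZR transcript level by qRT-PCR, normalized to three housekeeping genes and fitted bidirectionally against the DMSO control. Human HepaRG cells received test chemicals for 48 h at eight half-log concentrations up to 100 uM in 0.5% DMSO.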

CYP3A5 (gene 1577) = assay: LTEA_HepaRG_CYP3A5: Life Technologies and Expression Analysis (LTEA) Assay for CYP3A5 using HepaRG (AID 2283493)
Summary of the method: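 qRT-PCR read-out: CYP3A5 transcript in HepaRG lysates, housekeeping-normalized (ACTB/GAPDH/POLR2A), fitted bidirectionally against 0.5% DMSO baseline. Exposure 48 h, eight half-log concentrations up to 100 uM, duplicates.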

[5] = read-out: Fatty Acid-Binding Protein 1 (FABP1), FABP1 (gene 2168); assay: LTEA_HepaRG_FABP1: Life Technologies and Expression Analysis (LTEA) Assay for Fatty Acid-Binding Protein 1 (FABP1) using HepaRG (AID 2283494)
Summary of the method: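 qRT-PCR readout of FABP1 transcript (normalized to three housekeeping genes) after 48 h chemical exposure of HepaRG cells; eight concentrations, half-log steps, max 100 uM, 0.5% DMSO vehicle; gain or loss fitted relative to DMSO baseline.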

[6] = read-out: Cytochrome P450 7A1 (Homo sapiens) (UniProt P22680); assay: LTEA_HepaRG_CYP7A1: Life Technologies and Expression Analysis (LTEA) Assay for Cytochrome P450 7A1 (CYP7A1) using HepaRG (AID 2283496)
Summary of the method: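 Using 0.5% DMSO as vehicle and baseline, chemicals were tested in duplicate over an 8-point range from 100 uM on HepaRG cells for 48 h; qRT-PCR signals were normalised to ACTB, GAPDH and POLR2A.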

[7] = read-out: Glutathione S-Transferase (GSTA2), GSTA2 (gene 2939); assay: LTEA_HepaRG_GSTA2: Life Technologies and Expression Analysis (LTEA) Assay for Glutathione S-Transferase (GSTA2) using HepaRG (AID 2283497)
Summary of the method: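 qRT-PCR readout of GSTA2 transcript, normalized to three housekeeping genes, fitted bidirectionally against 0.5% DMSO baseline. Differentiated HepaRG cells received compound for 48 h at 8 concentrations (top 100 uM, half-log steps).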

[8] = read-out: Glutamate-cysteine ligase catalytic (GCLC), GCLC (gene 2729); assay: LTEA_HepaRG_GCLC: Life Technologies and Expression Analysis (LTEA) Assay for Glutamate-cysteine ligase catalytic (GCLC) using HepaRG (AID 2283498)
Summary of the method: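 HepaRG, 48 h exposure, 8-pt half-log series from 100 uM, 0.5% DMSO vehicle; TaqMan qRT-PCR for GCLC mRNA, housekeeping-normalized; bidirectional curve fit vs DMSO baseline.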

[9] = read-out: growth arrest and DNA damage 45 (GADD45G), GADD45G (gene 10912); assay: LTEA_HepaRG_GADD45G: Life Technologies and Expression Analysis (LTEA) Assay for growth arrest and DNA damage 45 (GADD45G) using HepaRG (AID 2283499)
Summary of the method: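 Human hepatic HepaRG line treated 48 h with chemicals (eight concentrations, half-log steps from 100 uM); transcript induction or repression of GADD45G scored by qRT-PCR versus DMSO vehicle.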

[10] = read-out: Glutamate-cysteine ligase regulatory (GCLM), GCLM (gene 2730); assay: LTEA_HepaRG_GCLM: Life Technologies and Expression Analysis (LTEA) Assay for Glutamate-cysteine ligase regulatory (GCLM) using HepaRG (AID 2283500)
Summary of the method: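 HepaRG, 48 h dosing, 100 uM top, half-log x8, 0.5% DMSO vehicle. Readout: GCLM mRNA by TaqMan qRT-PCR, housekeeping-normalized (ACTB/GAPDH/POLR2A). Curves fit bidirectionally vs DMSO baseline.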

[11] = read-out: Glutathione S-transferase M3 (GSTM3), GSTM3 (gene 2947); assay: LTEA_HepaRG_GSTM3: Life Technologies and Expression Analysis (LTEA) Assay for Glutathione S-transferase M3 (GSTM3) using HepaRG (AID 2283501)
Summary of the method: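 Changes in GSTM3 expression, an oxidative-stress marker, were scored by bidirectional curve fitting against 0.5% DMSO vehicle. Human HepaRG cultures received chemicals for 48 h in duplicate, highest concentration 100 uM with half-log dilutions.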

[12] = read-out: Heat shock 70 kDa protein 1 (HSPA1A), gene 3303; assay: LTEA_HepaRG_HSPA1A: Life Technologies and Expression Analysis (LTEA) Assay for Heat shock 70 kDa protein 1 (HSPA1A) using HepaRG (AID 2283502)
Summary of the method: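 HepaRG, 48 h exposure, 8-pt half-log CRC from 100 uM in 0.5% DMSO, duplicates. Readout: TaqMan qRT-PCR of HSPA1A mRNA, housekeeping-normalized (ACTB/GAPDH/POLR2A). Bidirectional fit vs 0.5% DMSO baseline.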

## CCOC1Oc2ccc(OS(C)(=O)=O)cc2C1(C)C (stereo not drawn)
CYP2C8 (gene 1558)
  AC50: 86.4 µM (active)
CYP2C9 (gene 1559)
  AC50: 82 µM (active)
CYP2E1 (gene 1571)
  AC50: 62.6 µM (active)
CYP4A11 (gene 1579)
  AC50: 69.1 µM (active)
[1]
  AC50: 93 µM (active)
[2]
  outcome: inactive
[3]
  outcome: inactive
[4]
  AC50: 78.8 µM (active)
CYP3A5 (gene 1577)
  AC50: 75.2 µM (active)
[5]
  AC50: 63.7 µM (active)
[6]
  AC50: 85.6 µM (active)
[7]
  AC50: 82 µM (active)
[8]
  outcome: inactive
[9]
  AC50: 78.3 µM (active)
[10]
  AC50: 81.8 µM (active)
[11]
  outcome: inactive
[12]
  outcome: inactive

## O=C(O)CCCOc1ccc(Cl)cc1Cl
CYP2C8 (gene 1558)
  AC50: 14.6 µM (active)
CYP2C9 (gene 1559)
  outcome: inactive
CYP2E1 (gene 1571)
  outcome: inactive
CYP4A11 (gene 1579)
  AC50: 10.1 µM (active)
[1]
  outcome: inactive
[2]
  outcome: inactive
[3]
  outcome: inactive
[4]
  outcome: inactive
CYP3A5 (gene 1577)
  AC50: 36.5 µM (active)
[5]
  AC50: 10.1 µM (active)
[6]
  outcome: inactive
[7]
  outcome: inactive
[8]
  outcome: inactive
[9]
  outcome: inactive
[10]
  outcome: inactive
[11]
  outcome: inactive
[12]
  outcome: inactive

## O=[N+]([O-])c1c(Cl)c(Cl)c(Cl)c(Cl)c1Cl
CYP2C8 (gene 1558)
  outcome: inactive
CYP2C9 (gene 1559)
  outcome: inactive
CYP2E1 (gene 1571)
  AC50: 34.3 µM (active)
[1]
  outcome: inactive
[2]
  outcome: inactive
[3]
  outcome: inactive
[4]
  outcome: inactive
CYP3A5 (gene 1577)
  outcome: inactive
[5]
  AC50: 50 µM (active)
[6]
  outcome: inactive
[7]
  outcome: inactive
[8]
  outcome: inactive
[9]
  outcome: inactive
[10]
  outcome: inactive
[11]
  outcome: inactive
[12]
  outcome: inactive

## CNC(=O)/C=C(\C)OP(=O)(OC)OC
CYP2C8 (gene 1558)
  outcome: inactive
CYP2C9 (gene 1559)
  outcome: inactive
CYP2E1 (gene 1571)
  outcome: inactive
CYP4A11 (gene 1579)
  outcome: inactive
[1]
  outcome: inactive
[2]
  outcome: inactive
[3]
  outcome: inactive
[4]
  outcome: inactive
CYP3A5 (gene 1577)
  outcome: inactive
[5]
  outcome: inactive
[6]
  outcome: inactive
[7]
  outcome: inactive
[8]
  outcome: inactive
[9]
  outcome: inactive
[10]
  outcome: inactive
[11]
  outcome: inactive
[12]
  outcome: inactive

## N#Cc1c(Cl)c(Cl)c(Cl)c(C#N)c1Cl
CYP2C8 (gene 1558)
  AC50: 50 µM (active)
CYP2C9 (gene 1559)
  outcome: inactive
CYP2E1 (gene 1571)
  AC50: 66.1 µM (active)
CYP4A11 (gene 1579)
  AC50: 50 µM (active)
[1]
  AC50: 19.1 µM (active)
[2]
  AC50: 6.66 µM (active)
[3]
  outcome: inactive
[4]
  outcome: inactive
CYP3A5 (gene 1577)
  outcome: inactive
[5]
  AC50: 77.7 µM (active)
[6]
  outcome: inactive
[7]
  AC50: 34 µM (active)
[8]
  outcome: inactive
[9]
  outcome: inactive
[10]
  outcome: inactive
[11]
  outcome: inactive
[12]
  AC50: 17.3 µM (active)

## CNC(=O)CSP(=S)(OC)OC
CYP2C8 (gene 1558)
  outcome: inactive
CYP2C9 (gene 1559)
  outcome: inactive
CYP2E1 (gene 1571)
  outcome: inactive
CYP4A11 (gene 1579)
  outcome: inactive
[1]
  outcome: inactive
[2]
  outcome: inactive
[3]
  outcome: inactive
[4]
  outcome: inactive
CYP3A5 (gene 1577)
  outcome: inactive
[5]
  outcome: inactive
[6]
  outcome: inactive
[7]
  outcome: inactive
[8]
  outcome: inactive
[9]
  outcome: inactive
[10]
  outcome: inactive
[11]
  outcome: inactive
[12]
  outcome: inactive

## COP(=S)(OC)Oc1ccc([N+](=O)[O-])cc1
CYP2C8 (gene 1558)
  outcome: inactive
CYP2C9 (gene 1559)
  outcome: inactive
CYP2E1 (gene 1571)
  outcome: inactive
CYP4A11 (gene 1579)
  outcome: inactive
[1]
  outcome: inactive
[2]
  outcome: inactive
[3]
  outcome: inactive
[4]
  outcome: inactive
CYP3A5 (gene 1577)
  outcome: inactive
[5]
  outcome: inactive
[6]
  outcome: inactive
[7]
  outcome: inactive
[8]
  outcome: inactive
[9]
  outcome: inactive
[10]
  outcome: inactive
[11]
  outcome: inactive
[12]
  outcome: inactive
